# Six1-Eya2 inh = qHTS Assay for Inhibitors of the Six1/Eya2 Interaction; Homeobox protein SIX1 (Homo sapiens) + Protein phosphatase EYA2 (Homo sapiens), …; AlphaScreen GST-Six1/His-Eya2 binding, biochemical; active compounds read low; activity change, % (concentration not given with the values); 360,000 tested, 0.56% active; AID 651725, 2012; in the data active = activity change below about -65%; inconclusive = mostly about -30% to -63%
#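 Compounds are tested against tagged Six1 and Eya2 proteins bridged by glutathione donor and nickel acceptor beads; after a one-hour incubation at 37 °C without light, AlphaScreen emission is recorded.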
# DT40 TDP1 CPT = qHTS for Inhibitors of human tyrosyl-DNA phosphodiesterase 1 (TDP1): qHTS in cells in presence of CPT. AID 686979, 2013. chicken DT40 Tdp1-/-;hTDP1 cells + 20 nM CPT, ATP luminescence, 48 h. 420,000 tested, 12% active. Potency, µM (highest dose often 46.2 µM), for inactives: at the top dose activity change, negative = growth inhibition, hits mostly inhibitors; also: potency is read from the fitted curve at half-maximal effect; nearly all actives have a fitted effect of over 55% in size
#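 Chicken DT40 Tdp1-/- cells stably complemented with human TDP1 were seeded at 400 cells/well in medium containing 20 nM camptothecin, exposed to pin-transferred compounds, and grown at 37 °C for at least 48 hr. Viability was read as ATP luminescence.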
# IL1B secr inh = qHTS for Inhibitors of Inflammasome Signaling: IL-1-beta AlphaLISA Primary Screen; THP-1 LPS/ATP IL-1B secretion, AlphaLISA, 16 h; active compounds read low; activity change, % at 57.5 µM; 360,000 tested, 4.7% active; AID 743279, 2014; in the data active = activity change below about -50%; inconclusive = mostly about -30% to -49%
#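 THP-1 cells pretreated 1 hr with compounds (up to 57.5 uM final), then stimulated with LPS (250 ng/mL final) plus ATP (1.25 mM final); secreted IL-1B measured by AlphaLISA after 16 hr, decreased signal indicating inhibition.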
# TDP1 inh = qHTS Assay for Inhibitors of Tyrosyl-DNA Phosphodiesterase (TDP1); Tyrosyl-DNA phosphodiesterase 1 (Homo sapiens), Q9NUW8; recombinant TDP1, AlphaScreen DNA substrate cleavage; Potency, µM (titrated, usually from 130 µM), without a hit: at the top dose activity change, negative = inhibition, actives largely listed as inhibitors; 350,000 tested, 0.28% active; AID 485290, 2010; also: potency is read from the fitted curve at half-maximal effect; nearly all actives have a fitted effect of over 40% in size
# Target sequence (Q9NUW8 whole entry, looked up): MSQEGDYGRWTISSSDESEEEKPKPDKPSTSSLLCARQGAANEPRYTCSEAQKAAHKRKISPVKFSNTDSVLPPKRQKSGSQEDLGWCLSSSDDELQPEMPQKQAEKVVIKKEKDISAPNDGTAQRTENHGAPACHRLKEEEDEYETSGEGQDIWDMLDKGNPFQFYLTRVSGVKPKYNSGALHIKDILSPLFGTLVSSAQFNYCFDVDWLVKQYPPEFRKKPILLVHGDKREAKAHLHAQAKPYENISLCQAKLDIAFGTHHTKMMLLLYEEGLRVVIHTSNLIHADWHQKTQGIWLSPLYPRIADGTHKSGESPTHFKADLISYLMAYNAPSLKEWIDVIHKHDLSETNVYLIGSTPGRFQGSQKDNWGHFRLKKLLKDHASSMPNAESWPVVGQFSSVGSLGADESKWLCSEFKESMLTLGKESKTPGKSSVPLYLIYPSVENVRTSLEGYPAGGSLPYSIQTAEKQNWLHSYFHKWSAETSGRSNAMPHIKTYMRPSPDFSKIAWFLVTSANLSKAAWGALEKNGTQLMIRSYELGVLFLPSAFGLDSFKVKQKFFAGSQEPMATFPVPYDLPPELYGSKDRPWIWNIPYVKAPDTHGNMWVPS
#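 Tdp1 1 nM final; 15 min RT w/ cpd; substrate 15 nM, 5 min; beads 10 ug/ml, 10 min; AlphaScreen read. Neg ctrl: no enzyme.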
# DT40 TDP1 no CPT = qHTS for Inhibitors of human tyrosyl-DNA phosphodiesterase 1 (TDP1): qHTS in cells in absence of CPT | DT40 Tdp1-/- hTDP1 cells, no CPT, ATP luminescence, 48 h | AID 686978, 2013 | 420,000 tested, 15% active | Potency, µM (top dose mostly 46.2 µM), for the others: top-dose activity change, negative = growth inhibition, most hits filed as inhibitors; also: potency is read from the fitted curve at half-maximal effect; nearly all actives have a fitted effect of over 55% in size
#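 Compound effects on proliferation are scored in DT40 Tdp1-/-;hTDP1 cells in the absence of CPT. ATP levels (CellTiter-Glo luminescence) are recorded after a ≥48 hr, 37 °C incubation.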
# CtBP-E1A blk = qHTS Assay for Inhibitors of the CtBP/E1A Interaction | activity change, % (test concentration not listed) | 340,000 tested, 0.49% active | AID 651724, 2012 | AlphaScreen GST-E1A/His-CtBP binding, 1536-well; active compounds read low; in the data active = activity change below about -65%; inconclusive = mostly about -30% to -63%
#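 AlphaScreen with 125 nM GST-E1A and 125 nM His-CtBP (5X stocks) in Tris pH 8.0, 300 mM NaCl, BSA, Tween 20, TCEP. Compounds preincubated 2 h at 37 deg C, then glutathione donor/nickel acceptor beads added for 1 h at 37 deg C in dark.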
# Starred values were filed as active, the others as inactive; ? = inconclusive; / = no result shown; [ ] = another dose, or the depositor's remark. This is a sample that favours compounds with a hit; in the whole collection about 18% have one here. Unless noted, calls follow the shape of the dose curve; as a rule, active = well fitted curve in the direction sought with a large enough effect; inconclusive = small, poorly fitted or top-dose-only effect, or another doubt; inactive = no such curve, though single readings can be large; an effect the other way counts as inactive or inconclusive. % is scaled to controls: 0 for no effect and ±100 for the full control effect.
SMILES,Six1-Eya2 inh,DT40 TDP1 CPT,IL1B secr inh,TDP1 inh,DT40 TDP1 no CPT,CtBP-E1A blk
Cc1cccc(N(CC(=O)Nc2c(C)n(C)n(-c3ccccc3)c2=O)S(C)(=O)=O)c1C,-1,3%,-21,1%,-6%,-10
Cc1cc2c(cc1C)-n1nnnc1C(N1CCN(c3ccccc3F)CC1)C(=O)N2 (stereo not given),-9,18µM*,7,/,18µM*,-2
CCc1ccc(NC(=O)c2ccc(F)c(S(=O)(=O)NC3CCCCCC3)c2)cc1,/,?,/,10%,21µM*,/
Cc1ccc(OCC(=O)N/N=C/c2cccc3cccnc23)cc1,-77*,23µM*,99,3%,26µM*,-90*
CN(C)c1cccc2c(S(=O)(=O)N3CCCC3)cccc12,24,-20%,25,/,?,/
COc1cccc(/C=N\NC(=O)c2cc(OCC(F)(F)F)ccc2OCC(F)(F)F)c1,6,?,-6,0%,?,-7
Cc1ccn2c(CNC(C)c3cn(C)nc3C)c(C(=O)N3CCCCCC3)nc2c1 (stereo not given),3,4%,10,3%,-1%,0
O=C(CN1CCCN(S(=O)(=O)c2ccc(Br)s2)CC1)Nc1ccc(Cl)cc1,-1,?,-76*,2%,?,-3
CC(=O)c1ccc(OC(C)C(=O)NC2CCCCC2C)cc1 (stereo not given),-2,-2%,-5,1%,-18%,20
CN(C)S(=O)(=O)c1ccc(NCC2COc3ccccc3O2)c([N+](=O)[O-])c1 (stereo not given),-17,16µM*,-22,1%,23µM*,-23
COc1cc(NCC2COc3c(ccc(OC)c3OC)C2=O)c([N+](=O)[O-])cc1OC (stereo not given),-23,18µM*,-9,/,18µM*,-14
CCC(=O)N1CCN(c2nc3c(C)cccc3s2)CC1,/,?,/,-5%,?,/
O=C(CSc1nnc(COc2ccccc2)n1-c1ccccc1)c1cccs1,0,18µM*,?,4%,21µM*,0
Cc1nnc(NCc2cccc(Cl)c2)c2ccccc12,1,?,-21,8%,?,-8
Cc1ccc(S(=O)(=O)c2nc(S(C)(=O)=O)sc2N(C)Cc2ccccc2)cc1,/,?,/,10%,21µM*,/
Cc1ccc(-n2c(N)c(C#N)c(-c3ccc(Cl)cc3)c(C#N)c2=O)cc1,32,?,-2,3%,-19%,6
O=C(COC(=O)c1ccco1)Nc1ccccc1[N+](=O)[O-],2,8%,22,1%,9%,-2
CCCCCCCCCCCC1N=C(N)NC(CCCO)=C1C(=O)OC (stereo not given),14,5.8µM*,?,/,3.7µM*,0
Cc1onc(-c2ccccc2)c1C(=O)NC(=S)NNC(=O)c1ccco1,-1,?,94,10%,16µM*,-4
Cn1cc(C(=O)NCCN2CCN(c3cccc(Cl)c3)CC2)c2c3ccccc3n(C)c2c1=O,-1,26µM*,4,5%,15µM*,-5
COc1ccc(Br)cc1C(=O)Nc1ccc(C(=O)NCC(C)C)cc1,-12,-13%,?,2%,?,/
COc1ccc(-n2nc(C(=O)NCC(=O)Nc3cc(Cl)c(OC)cc3OC)c3ccccc3c2=O)cc1,15,-39%,7,12%,-60%,0
COc1ccc(CCNC(=O)c2cc(=O)c3cc(C)c(C)cc3o2)cc1OC,/,-30%,/,2%,7.3µM*,/
CC1CN(C(=O)c2cccc(S(=O)(=O)Nc3cc(Cl)ccc3Cl)c2)CC(C)O1 (stereo not given),?,1%,0,3%,1%,-18
O=C(N/N=C/c1c[nH]c2ccccc12)c1ccccc1Cl,0,19%,20,/,-21%,1
SMILES,Six1-Eya2 inh,DT40 TDP1 CPT,IL1B secr inh,TDP1 inh,DT40 TDP1 no CPT,CtBP-E1A blk
CCOc1ccc(S(=O)(=O)c2c(C(=O)c3ccc(C)c(C)c3)cnc3ccccc23)cc1,/,16µM*,/,3%,15µM*,/
CC(=O)Nc1ccc(-c2ccnc3c2CC(C(=O)Nc2cccc(C(F)(F)F)c2)O3)cc1 (stereo not given),0,23µM*,-2,/,-73%,-13
CC(=O)c1cccc(Nc2ccc3cc(S(=O)(=O)N4CCCC4)ccc3n2)c1,/,?,/,8%,?,/
C=C1C(=O)C23C(O)C1CCC2C12CCCC(C)(COC(C)=O)C1C(O)C3(O)OC2 (stereo not given),-3,1µM*,0,/,0.73µM*,-2
CCCNC(=O)OCC12CC3CC(CC(C3)C1)C2,4,-24%,22,2%,?,-10
O=C1C2=C(NC(=S)NC2c2ccc(Cl)cc2)NC(c2ccc(Cl)cc2)N1c1ccc(Cl)cc1 (stereo not given),-4,?,-101*,2%,?,1
CCCCn1c(=O)n(C)c(=O)c2c(C(F)(F)F)cc(-c3ccncc3)nc21,4,18µM*,26,4%,11µM*,2
FC(F)(F)c1ccccc1Cc1c(C2CCCCC2)nc2ccc(Cl)cn12,-7,?,-21,/,?,-8
COC(=O)[C@]12CCCCC=C1N(CCc1ccc(OC)c(OC)c1)C(=O)[C@H](CC(=O)N1CCN(C(=O)c3ccco3)CC1)C2,0,?,?,/,?,?
Cc1ccc(C(=O)N2CCCC(Nc3ccc(C(C)C)cc3)C2)cn1 (stereo not given),-1,?,67,1%,-25%,-1
CCC(=O)c1ccc(OCC(=O)N2CCN(c3ccccn3)CC2)cc1,-2,-24%,1,1%,-3%,-4
CCCCC1=CC2=C(c3ccco3)C(=O)C(C)(OC(=O)c3ccc(OC)cc3)C(=O)C2=CN1C1CCCCC1 (stereo not given),?,4.6µM*,-14,5%[21 µM],4.6µM*,?
Cc1c(=O)n(OCc2ccc(Cl)cc2)c2ccccc2[n+]1[O-],0,-10%,16,3%,6.5µM*,/
CC(=O)CSc1ccc(-c2nc3ccccc3[nH]2)cn1,-1,10µM*,-58*,/,8.2µM*,6
CC(C)c1ccc(NC(=O)C(c2ccccc2)N2CCN(C(=O)c3ccco3)CC2)cc1 (stereo not given),-9,?,?,8%,18µM*,-2

# From PubChem
